In PubChem BioAssay (NCATS):
Inconclusive results are not listed. The source made the active and inactive calls. Unless noted, calls come from the whole dose curve; as a rule, active = well fitted curve in the direction sought with a large enough effect; inconclusive = small, poorly fitted or top-dose-only effect, or another doubt; inactive = no such curve, though single readings can be large; an effect the other way counts as inactive or inconclusive.

Key:
[1] = qHTS Assay for Identification of Small Molecule Antagonists for Thrombopoietin (TPO) Signaling Pathway (AID 918); details: TPO-dependent cell signaling reporter, antagonist mode; note: potency is the fitted concentration of half-maximal effect; nearly all actives have a fitted effect of over 60% in size
In short: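 Murine Ba/F3 cells expressing human TPO receptor and a Glycoprotein IIb promoter-luciferase reporter, IL-3-starved overnight, treated with compound plus TPO at EC50 (26 pM final). After 24 h at 37 C, luminescence read to detect inhibitors.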

[2] = Confirmation and Secondary Assay for Modulators of Hemoglobin Beta Chain Splicing at IVS2 705 locus (AID 930); details: HeLa EGFP-705 splicing reporter, GFP fluorescence, 48 h; series mostly up to 46.1 µM;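 note: HeLa cells stably expressing the EGFP-705 splicing reporter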
In short: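 Restored EGFP fluorescence after 2-day compound exposure reports splicing correction in IVS2-705 EGFP reporter HeLa cells; positive control was 500 nM splice-blocking PNA oligo. Signal measured as well total peak GFP intensity (488 nm excitation).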

[3] = target: Muscarinic acetylcholine receptor M1 (Rattus norvegicus) (UniProt P08482); assay: qHTS Assay for Antagonists of Acetylcholine Muscarinic M1 Receptor: Measurement of IP-One Response (AID 944); details: CHO-M1 cells, IP-One HTRF, antagonist mode; series mostly up to 46.1 µM; note: nearly all actives have a fitted effect of over 75% in size; note: potency is the fitted concentration of half-maximal effect
Muscarinic acetylcholine receptor M1 (Rattus norvegicus), sequence (P08482 whole entry, looked up): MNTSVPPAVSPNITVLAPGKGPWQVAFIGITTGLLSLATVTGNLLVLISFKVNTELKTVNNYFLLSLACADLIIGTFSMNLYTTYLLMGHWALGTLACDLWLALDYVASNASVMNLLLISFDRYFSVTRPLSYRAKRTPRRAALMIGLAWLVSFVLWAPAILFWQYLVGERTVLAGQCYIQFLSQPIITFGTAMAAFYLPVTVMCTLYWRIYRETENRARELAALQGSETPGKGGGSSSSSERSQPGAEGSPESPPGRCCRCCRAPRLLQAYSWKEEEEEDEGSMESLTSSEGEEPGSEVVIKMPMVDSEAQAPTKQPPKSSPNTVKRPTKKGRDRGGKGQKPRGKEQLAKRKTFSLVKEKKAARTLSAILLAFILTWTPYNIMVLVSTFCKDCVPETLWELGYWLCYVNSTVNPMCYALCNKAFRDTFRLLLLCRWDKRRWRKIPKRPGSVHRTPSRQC
In short: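 CHO cells stably expressing rat M1, pretreated 10 min with compound, then stimulated 30 min with carbachol at EC80 (200 nM) in LiCl-containing buffer pH 7.4; IP1 accumulation read by HTRF competition (665/620 nm).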

[4] = target: Pyruvate kinase PKM (Homo sapiens) (UniProt P14618); assay: qHTS Assay for Activators of Human Muscle Pyruvate Kinase (AID 954; active = well fitted curve in the direction sought with a large enough effect, not every such curve was filed as active); details: purified human muscle pyruvate kinase, luciferase-coupled luminescence, 1 h; series mostly up to 57.5 µM
Pyruvate kinase PKM (Homo sapiens), sequence (P14618 whole entry, looked up): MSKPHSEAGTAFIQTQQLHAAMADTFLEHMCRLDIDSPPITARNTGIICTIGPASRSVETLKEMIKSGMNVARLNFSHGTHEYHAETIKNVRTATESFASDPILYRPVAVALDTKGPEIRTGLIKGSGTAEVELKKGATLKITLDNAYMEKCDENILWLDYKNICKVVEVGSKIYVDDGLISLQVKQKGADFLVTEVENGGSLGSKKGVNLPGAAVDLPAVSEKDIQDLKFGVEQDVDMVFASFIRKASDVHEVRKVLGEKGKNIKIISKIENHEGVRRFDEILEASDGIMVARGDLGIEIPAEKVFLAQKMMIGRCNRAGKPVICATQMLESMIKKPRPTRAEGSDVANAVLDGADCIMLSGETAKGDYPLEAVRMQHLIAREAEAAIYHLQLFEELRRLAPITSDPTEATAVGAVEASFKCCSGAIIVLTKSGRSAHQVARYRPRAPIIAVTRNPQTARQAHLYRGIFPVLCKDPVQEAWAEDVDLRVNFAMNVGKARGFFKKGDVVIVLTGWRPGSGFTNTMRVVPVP
In short: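 Human PKM2 activity is measured as ATP generation, detected by luciferase-coupled luminescence. The enzyme (0.1 nM) acts on 0.5 mM PEP and 0.1 mM ADP for 1 h at ambient temperature; data are normalized to uninhibited and full-inhibition wells.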

[5] = Cell Viability - LYMP2-001 (AID 921); details: LYMP2-001 lymphoblastoid cell viability; series mostly up to 92.2 µM; note: nearly all actives have a fitted effect of over 70% in size
In short: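 Human lymphoblastoid LYMP2-001 cells, 2500 per well, in complete medium, treated 24 h at 37 C. Viability from cellular ATP by CellTiter-Glo luminescence; AC50 from Hill-equation fits of qHTS concentration-response.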

[6] = MultiTox-Fluor Cytotoxicity Assay - LYMP1-001 - Dead Cells (AID 946); details: LYMP1-001 lymphoblastoid cells, dead-cell protease fluorescence; series mostly up to 92.2 µM
In short: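 Cytotoxicity as increased dead-cell protease fluorescence (bis-AAF-R110, 485/520 nm), read 60 min after MultiTox-Fluor reagent. Human lymphoblastoid line exposed 16 h; Hill-fitted AC50, with DMSO as 0% and 15 uM tetraoctylammonium bromide as 100%.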

[7] = MultiTox-Fluor Cytotoxicity Assay - LYMP1-001 - Live Cells (AID 947); details: LYMP1-001 lymphoblastoid cells, live-cell protease fluorescence viability; series mostly up to 92.2 µM
[8] = Cell Viability - LYMP1-002 - Assay at 16 hr (AID 948); details: LYMP1-002 lymphoblastoid cell viability; series mostly up to 92.2 µM
In short: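 LYMP1-002 human lymphoblastoid cells, 2500/well, were treated with compounds for 16 hr at 37 C in complete medium. Viability was read as intracellular ATP by CellTiter-Glo luminescence, and AC50 was derived from a Hill fit to concentration-response data.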

[9] = MultiTox-Fluor Cytotoxicity Assay - LYMP1-002 - Dead Cells (AID 960); details: LYMP1-002 lymphoblastoid cells, dead-cell protease fluorescence; series mostly up to 46.1 µM; note: nearly all actives have a fitted effect of over 60% in size
In short: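 Human lymphoblastoid LYMP1-002 cells, 2500/well, treated 16 h at 37 C; dead-cell protease cleavage of bis-AAF-R110 read by fluorescence (485/520); normalized to DMSO and 15 uM tetraoctylammonium bromide; AC50 from Hill fit.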

[10] = MultiTox-Fluor Cytotoxicity Assay - LYMP1-003 - Dead Cells (AID 961); details: LYMP1-003 lymphoblastoid cells, dead-cell protease fluorescence; series mostly up to 92.2 µM; note: nearly all actives have a fitted effect of over 70% in size
In short: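 Dead-cell protease release, detected as bis-AAF-R110 fluorescence at 485/520 nm, was measured in LYMP1-003 cells after 16 h compound treatment at 37 C. AC50 values came from Hill-modeled qHTS curves normalized to DMSO (0%) and 15 uM tetraoctylammonium bromide (100%).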

[11] = MultiTox-Fluor Cytotoxicity Assay - LYMP1-003 - Live Cells (AID 962); details: LYMP1-003 lymphoblastoid cells, MultiTox-Fluor live-cell protease fluorescence; series mostly up to 92.2 µM;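 note: cells exposed to compound for 16 hours at 37 °C; cytotoxic hits lower the live-cell protease signal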
In short: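 LYMP1-003 lymphoblastoid cells, 2500/well in complete medium, treated 16 h at 37 C; live-cell protease cleavage of GF-AFC read by fluorescence (Ex/Em 405/510) after 60 min reagent; AC50 from Hill fits of concentration-response.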

[12] = Cell Viability - LYMP1-003 - Assay at 24 hr (AID 963); details: LYMP1-003 lymphoblastoid cell viability; series mostly up to 92.2 µM
In short: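 Human lymphoblastoid LYMP1-003 cells, 2500/well, treated 24 h at 37 C in complete medium. Viability read as intracellular ATP by CellTiter-Glo luminescence after 30 min at room temperature; AC50 from Hill-equation fits of qHTS concentration-response.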

[13] = Cell Viability - LYMP1-003 - Assay at 40 hr (AID 964); details: LYMP1-003 lymphoblastoid viability; series mostly up to 92.2 µM; note: nearly all actives have a fitted effect of over 60% in size
In short: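 LYMP1-003 human lymphoblastoid cells, 2500/well, preincubated 5 h at 37 C, then treated with compound for 40 h at 37 C. Intracellular ATP read by CellTiter-Glo luminescence after 30 min at room temperature; AC50 from Hill-equation fits.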

[14] = Cell Viability - LYMP2-003 (AID 965); details: LYMP2-003 lymphoblastoid cell viability; series mostly up to 92.2 µM;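 note: cells exposed to compounds for 24 h before reading; nearly all actives have a fitted effect of over 50% in size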
In short: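 Human lymphoblastoid LYMP2-003 cells, 2500/well, exposed to compounds for 24 h at 37 C in complete medium. Viability read as intracellular ATP by CellTiter-Glo luminescence; AC50 from Hill-equation fits of qHTS concentration-response data.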

[15] = Cell Viability - LYMP2-004 (AID 966); details: LYMP2-004 lymphoblastoid cell viability, qHTS; series mostly up to 92.2 µM; note: nearly all actives have a fitted effect of over 65% in size
In short: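 Lymphoblastoid LYMP2-004 cells, 2500 per well, were preincubated for 5 hr and then treated with compound for 24 h at 37 C in complete medium. Viability was read as cellular ATP by CellTiter-Glo luminescence, and AC50 values were taken from Hill fits to concentration-response data.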

[16] = target: Pyruvate kinase (Leishmania mexicana) (UniProt Q27686); assay: qHTS Validation Assay for Inhibitors of Leishmania Mexicana Pyruvate Kinase (AID 945); note: potency is the fitted concentration of half-maximal effect; details: purified L. mexicana pyruvate kinase, enzyme activity, E451W mutant enzyme; series mostly up to 57.5 µM
Pyruvate kinase (Leishmania mexicana), sequence (Q27686 2-499 E452W): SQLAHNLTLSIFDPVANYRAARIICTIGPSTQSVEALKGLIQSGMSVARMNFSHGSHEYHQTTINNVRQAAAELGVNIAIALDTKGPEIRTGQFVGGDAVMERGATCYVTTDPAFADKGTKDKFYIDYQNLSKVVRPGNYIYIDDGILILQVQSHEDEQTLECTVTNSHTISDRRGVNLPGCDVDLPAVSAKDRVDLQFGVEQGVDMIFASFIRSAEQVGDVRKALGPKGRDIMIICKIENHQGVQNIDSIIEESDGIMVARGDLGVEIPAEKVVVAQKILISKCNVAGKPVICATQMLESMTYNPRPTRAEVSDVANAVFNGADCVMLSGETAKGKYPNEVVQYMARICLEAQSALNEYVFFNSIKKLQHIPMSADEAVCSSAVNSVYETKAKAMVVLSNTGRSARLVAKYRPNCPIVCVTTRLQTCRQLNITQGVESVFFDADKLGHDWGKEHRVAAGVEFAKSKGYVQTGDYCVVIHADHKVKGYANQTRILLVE
In short: (§1)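 Purified LmPYK (E451W mutant, 0.2 nM) was incubated 1 h at room temperature with 0.5 mM PEP and 0.1 mM ADP in 50 mM imidazole pH 7.2, 50 mM KCl, 7 mM MgCl2; ATP formed was read by PKLight luminescence, normalized to DMSO wells.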

[17] = target: Muscarinic acetylcholine receptor M1 (Rattus norvegicus) (UniProt P08482); assay: qHTS Assay for Antagonists of Acetylcholine Muscarinic M1 Receptor: Kinetic Measurement of Intracellular Calcium Response (AID 943); details: M1-expressing cells, kinetic intracellular calcium fluorescence; series mostly up to 35.3 µM; note: nearly all actives have a fitted effect of over 75% in size; note: potency is the fitted concentration of half-maximal effect
In short: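 CHO cells expressing rat M1 receptor, Fluo-4 loaded, preincubated 10 min with compound, then stimulated with EC80 carbachol (100 nM final). Kinetic calcium fluorescence over 4 min; response taken as peak over basal signal.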

[18] = target: Pyruvate kinase PKM (Homo sapiens) (UniProt P14618); assay: qHTS Assay for Inhibitors of Human Muscle Pyruvate Kinase (AID 958); details: purified human PKM enzyme activity
In short: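 PKM2, human, >95% pure, 0.1 nM; PEP 0.5 mM (Km), ADP 0.1 mM; 50 mM imidazole pH 7.2, 50 mM KCl, 0.01% Tween 20, 0.05% BSA; 1 h RT; luciferase luminescence readout.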

[19] = target: Pyruvate kinase (Leishmania mexicana) (UniProt Q27686); assay: qHTS Validation Assay for Activators of Leishmania Mexicana Pyruvate Kinase (AID 959); details: purified L. mexicana pyruvate kinase, enzyme activity; series mostly up to 57.5 µM
In short: as §1

Measured: Potency

CCN(CC)C(=S)SSC(=S)N(CC)CC
inactive: [2] | [3] | [4]
active: [1] 0.398 µM

CCCc1cc(=O)[nH]c(=S)[nH]1
not listed: [1] | [3] | [4] | [16] | [17] | [18] | [19]
inactive: all other assays above

C[C@H](Cc1ccc(O)c(O)c1)[C@@H](C)Cc1ccc(O)c(O)c1
active: [1] 5.01 µM
inactive: [3] | [16] | [4]

O=Nc1c(-c2c(O)[nH]c3cc(Br)ccc23)[nH]c2ccccc12
active: [17] 0.1 µM | [3] 14.1 µM | [18] 15.8 µM
inactive: [4] | [19]

CC1(C)NC(=O)N(c2ccc([N+](=O)[O-])c(C(F)(F)F)c2)C1=O
inactive: [2] | [16] | [4]

CC(=O)N1CCN(c2ccc(OC[C@H]3CO[C@](Cn4ccnc4)(c4ccc(Cl)cc4Cl)O3)cc2)CC1
inactive: [16] | [4]

CCCCC(CC)COC(=O)C(C#N)=C(c1ccccc1)c1ccccc1 (centres undefined)
inactive: [6] | [7] | [8] | [10] | [11] | [12] | [13] | [14] | [15]

Cc1cc2cc3c(C)cc(=O)oc3c(C)c2o1
inactive: [2]

O=C(O)c1cccnc1Nc1cccc(C(F)(F)F)c1
inactive: [2] | [16] | [4]

CC1(C)C(=O)N(CCN2CCC(C(=O)c3ccc(F)cc3)CC2)c2ccccc21
inactive: [16] | [4]

O=C1NC(=O)C(c2ccccc2[N+](=O)[O-])=C1Nc1ccc(O)c(Cl)c1
inactive: [17] | [16] | [4]

COc1ccccc1N1CCN(CCN(C(=O)C2CCCCC2)c2ccccn2)CC1
inactive: [17] | [16] | [4]

CN1C(C(=O)Nc2ccccn2)=C(O)c2sccc2S1(=O)=O
inactive: [2]

Cc1nc2n(c(=O)c1CCN1CCC(c3noc4cc(F)ccc34)CC1)CCCC2
inactive: [16]

Nc1cc(C(Cl)=C(Cl)Cl)c(S(N)(=O)=O)cc1S(N)(=O)=O
inactive: [2]

Oc1ccc(-c2nc(-c3ccc(F)cc3)c(-c3ccncc3)[nH]2)cc1
inactive: [17] | [3] | [16] | [4]

Nc1nc(OCc2ccccc2)c2[nH]cnc2n1
inactive: [17] | [3] | [16] | [4]

Cc1c(OCC(F)(F)F)ccnc1CS(=O)c1nc2ccccc2[nH]1 (centres undefined)
inactive: [2] | [3] | [16] | [4]

NC(=NCc1ccccc1)NC(=O)c1nc(Cl)c(N)nc1N
inactive: [2] | [16] | [4]

O=C(CCc1ccc(O)cc1)c1c(O)cc(O)cc1O
inactive: [2] | [17] | [3] | [16] | [4]

O=C1c2ccccc2-c2n[nH]c3cccc1c23
inactive: [17] | [3] | [16] | [4]

CC(C)c1ccc2c(c1)c(SC(C)(C)C)c(CC(C)(C)C(=O)O)n2Cc1ccc(Cl)cc1
inactive: [3] | [16] | [4]

O=c1ccc2ccc(O)c(O)c2o1
inactive: [17] | [16] | [4]
active: [19] 15.8 µM

CCN(CCO)CCCC(C)Nc1ccnc2cc(Cl)ccc12 (centres undefined)
inactive: [2]

Cc1cccc(C#Cc2ccccc2)n1
inactive: [4] | [19]
active: [16] 15.8 µM | [18] 25.1 µM

CNC[C@H](O)c1ccc(O)c(O)c1
inactive: [16] | [4]

NNc1nncc2ccccc12
inactive: [2] | [4] | [19]
active: [18] 7.94 µM

CN1CCC(=C2c3ccccc3CCc3sccc32)CC1
inactive: [2]

COc1ccc2cc([C@H](C)C(=O)O)ccc2c1
inactive: [16] | [4]

Cc1cc(O)c2c(c1)C(=O)c1cc(O)cc(O)c1C2=O
not listed: [1] | [2] | [5] | [7] | [18] | [19]
inactive: all other assays above

CN(C)CCc1c[nH]c2ccc(Cn3cncn3)cc12
inactive: [2]

O=c1c(O)c(-c2ccc(O)cc2O)oc2cc(O)cc(O)c12
inactive: [2] | [3] | [16] | [4]
active: [19] 20 µM

Nc1ccc(S(N)(=O)=O)cc1
not listed: [1] | [3] | [4] | [5] | [16] | [17] | [18] | [19]
inactive: all other assays above
